Activity calls are given as the source filed them.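 Rule for the calls: active = cell survival after UV exposure 2 SD above solvent-only control wells at 10 µM, confirmed on one or two repeats; inactive = the rest.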
Assay: protection of CHO cells from pyrene-fatty acid UV killing, primary screen, phospholipid biosynthesis inhibitor project, ZR-82 cells, Analyticon library, screen 2 (AID 1347383);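 note: survival reflects blocked phospholipid synthesis cutting uptake of the phototoxic fatty acid; compound and fatty acid exposure 3 h then viability read next day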
Settings: ZR-82 CHO cells, CellTiter Blue, at 10 µM, peroxisome-deficient CHO-K1 variant, with DGAT-1, DGAT-2 and ACAT inhibitors

Row | Compound | outcome
1 | COc1c(OC)c(O)c2c3c(cc4ccccc42)NC(=O)c13 | inactive
2 | CCC(=O)C1OC(O)(CCC2=CCOC2=O)C2(C)CCCC(C)(C)C12 (centres undefined) | inactive
3 | O=C(O)c1ccc(OC2OC(CO)C(O)C(O)C2O)cc1 (centres undefined) | inactive
4 | CO[C@@H]1C(=O)CC[C@]2(O)CS[C@H](CC=C(C)C)[C@](C)(O)[C@@]12O | inactive
5 | COc1c(OC)c(OC)c2c(c1OC)c(=O)c1ccccc1n2C | inactive
6 | C=C1C(=O)OC2/C=C(\C)C3=CC(=O)C(C)(CC(OC(=O)/C(C)=C/COC(C)=O)C12)O3 (centres undefined) | inactive
7 | O=C1c2cccc(O)c2C(=O)c2c(O)cccc21 | inactive
8 | COc1cc(C[C@H]2C(=O)OC[C@@H]2Cc2ccc(OC)c(OC)c2)ccc1O | inactive
9 | C/C=C(/C)C(=O)Oc1c(OC)c(OC)cc2c1-c1c(cc(OC)c(OC)c1OC)C[C@](C)(O)[C@@H](C)C2 | inactive
10 | CCCCc1c(CC=C(C)C)[nH]c(=O)c(C)c1O | inactive
11 | COc1c(O)cc2c3c1COc1cc(O)cc(c1-3)CC2 | inactive
12 | CC(=O)Oc1ccc2c(C)cc(=O)oc2c1 | inactive
13 | O=c1ccc2ccc(O[C@@H]3O[C@H](CO)[C@@H](O)[C@H](O)[C@H]3O)cc2o1 | inactive
14 | COc1c2cc(c(O)c1OC)CCCCC(O)CCc1ccc(O)c-2c1 (centres undefined) | inactive
15 | Nc1c(O)cccc1C(=O)O | inactive
16 | CC1=CC(=O)C2C(C)(C)CC(O)CC2(C)C1CO (centres undefined) | inactive
17 | COc1cc2ccc3c(c2cc1OC)N(C)Cc1c(OC)c(OC)cc(OC)c1-3 | inactive
18 | CC(C)(O)[C@@H]1Cc2cc3ccc(=O)oc3cc2O1 | inactive
19 | COc1ccc(/C=C/C(=O)O)cc1 | inactive
20 | CC1Cc2cc(O)c(O)cc2C(c2ccc(O)c(O)c2)C1C (centres undefined) | inactive
21 | C=C(CO)C1Cc2c(ccc3c(=O)c4c(oc23)COc2cc(O)c(OC)cc2-4)O1 (centres undefined) | inactive
22 | CC1(C)CC2C(O)c3cocc3CC(C)(O)C2C1 (centres undefined) | inactive
23 | COC(=O)C1=CO[C@@H](C)[C@H]2CN3CCc4c([nH]c5ccccc45)[C@@H]3C[C@H]12 | active
24 | CCC(C)CC(=O)OC1C(=O)C(CO)C(OC)C(OC(C)=O)C1C(C)C (centres undefined) | inactive
25 | O=c1c(-c2ccc(O)cc2)coc2cc(O)ccc12 | inactive

Row | Compound | outcome
26 | C=CC(C)(C)c1cc2cc(CC3OC3(C)C)c(OC)cc2oc1=O (centres undefined) | inactive
27 | C=C[C@@]1(C)CCC2=C(C1)C(=O)CC1[C@](C)(C(=O)O)CCC[C@]21C (some centres undefined) | inactive
28 | C/C1=C\CCC2=C[C@@H](OC2=O)c2c(C)coc2C1 | inactive
29 | CCC1C(=O)O[C@]23C=C[C@@H]4C(C(=O)O)=CO[C@H](OC12)[C@@H]43 (some centres undefined) | inactive
30 | C=C1CCC2C(C)(C)C(OC(C)=O)CCC2(C)C1COc1ccc2ccc(=O)oc2c1 (centres undefined) | inactive
31 | CC(C)(O)C1OC1C1=CC(=O)C2(C)OC2C1O (centres undefined) | inactive
32 | Oc1cc(O)c2c(c1)O[C@H](c1ccc(O)c(O)c1)[C@@H](O)C2 | inactive
33 | C=CCc1ccc(OC(C)Cc2cc(OC)c(OC)c(OC)c2)c(OC)c1 (centres undefined) | inactive
34 | C=CC#Cc1ccc(-c2cccs2)s1 | inactive
35 | C#CC(O)COc1ccc(C(=O)O)cc1 (centres undefined) | inactive
36 | Nc1ccccc1CCCCCCC(=O)O | inactive
37 | O=C1CC(c2ccc(O)cc2)Oc2cc(O)cc(O)c21 (centres undefined) | inactive
38 | C/C=C(\C)C(=O)O[C@@H]1[C@@H](C(C)C)[C@@H](OC(C)=O)C=C(CO)[C@@H]1O | inactive
39 | C[C@@H]1O[C@@H](Oc2ccc(-c3coc4cc(O[C@@H]5O[C@@H](C)[C@H](O)[C@@H](O)[C@H]5O)ccc4c3=O)cc2)[C@H](O)[C@H](O)[C@H]1O | inactive
40 | COc1cc2ccc(=O)oc2cc1OC | inactive
41 | CC1=C2C=C(CO)C(CO)CCC2(C)CCC1=O (centres undefined) | inactive
42 | COc1cc(/C=C/C(=O)O)cc(OC)c1OC | inactive
43 | CC(=O)O[C@H]1CC[C@H](C)[C@@]2(C)[C@H](OC(C)=O)c3c(C)coc3C(=O)[C@H]12 | inactive
44 | CC1(C)O[C@]23C[C@H]1C[C@H](OC(=O)c1ccoc1)[C@]2(C)[C@@H](OC(=O)c1ccoc1)CCC3(C)O (some centres undefined) | inactive
45 | COc1ccc2cc3[n+](cc2c1OC)CCc1cc2c(cc1-3)OCO2 | inactive
46 | COc1cc(O)cc(O)c1C(=O)c1ccc(O)c(O)c1 | inactive
47 | CC[C@]12CCCN3CCc4c(n(c5ccccc45)C(=O)C1)[C@@H]32 | inactive
48 | O=C(O)c1ccc(CO)o1 | inactive
49 | CC1(C)C(=O)C=CC2(C)C1CC(O)C1(C)C3=CCC(c4ccoc4)C3(C)CCC21 (centres undefined) | inactive
